Shown are actives, neighbours in structure and some others; about 2% of the full set was active somewhere.
697 NFkB inh: lowers PMA/ionomycin-induced NF-kB signal in 697 B cells; 697 B-cell NF-kB luciferase reporter, 16 h; inhibition, % at 4 µM; 330,000 tested, 0.33% active; AID 435022; in the data active means inhibition above about 35%
Jurkat NFkB inh: lowers PMA/ionomycin-induced NF-kB signal in Jurkat cells; PMA/ionomycin-induced NF-kB luciferase reporter, luminescence; inhibition, % at 4 µM; 330,000 tested, 0.53% active; AID 435003; in the data active means inhibition above about 50%
GalR3 antag: human GalR3 antagonism. O60755. HEK293 GalR3-CNG cAMP membrane potential fluorescence; galR3 body fused to GalR1 C-terminus. inhibition, % at 3 µM. 360,000 tested, 0.44% active. AID 651719;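 active means inhibition above the screen-wide average plus 3 SD, cut at about 13% in these data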;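 further: forskolin and galanin both at EC90 stimulate the cells; cAMP rise reported by CNG channel membrane potential dye signal; 0% = forskolin plus galanin with DMSO and 100% = forskolin alone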
Target sequence (O60755 1-299 limits assumed): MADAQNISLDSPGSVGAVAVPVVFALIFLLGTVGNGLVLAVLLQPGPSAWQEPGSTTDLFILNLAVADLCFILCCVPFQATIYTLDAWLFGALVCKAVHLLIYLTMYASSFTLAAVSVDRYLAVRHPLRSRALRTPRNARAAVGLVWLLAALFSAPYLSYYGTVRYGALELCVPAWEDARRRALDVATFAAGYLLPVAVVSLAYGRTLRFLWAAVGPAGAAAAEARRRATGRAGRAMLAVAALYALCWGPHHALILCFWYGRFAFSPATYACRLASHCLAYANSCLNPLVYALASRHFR
Gli-Sufu block: Gli-Sufu pathway antagonism | Sufu-KO-LIGHT fibroblasts, Gli luciferase reporter luminescence | inhibition, % at 5 µM | 340,000 tested, 0.74% active | AID 588413;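 active means inhibition above about 55%, limit read from the data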;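 further: 0% = DMSO-treated cells and 100% = wells with medium but no cells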
NR2F2 inh: inhibitors of human COUP-TFII (NR2F2); 370,000 tested, 0.7% active; P24468; HEK293T NGFI-A luciferase reporter, luminescence; AID 686940; inhibition, % at 8.6 µM;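 active means inhibition above a per-plate cutoff, mean inhibition of test wells between control levels plus 3 SD, cut at about 38% in these data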;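 further: cells cotransfected with COUP-TFII expression vector driving the NGFI-A reporter; 0% = median of COUP-TF2 test wells and 100% = reporter-only cells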
Target sequence (P24468 whole entry, looked up): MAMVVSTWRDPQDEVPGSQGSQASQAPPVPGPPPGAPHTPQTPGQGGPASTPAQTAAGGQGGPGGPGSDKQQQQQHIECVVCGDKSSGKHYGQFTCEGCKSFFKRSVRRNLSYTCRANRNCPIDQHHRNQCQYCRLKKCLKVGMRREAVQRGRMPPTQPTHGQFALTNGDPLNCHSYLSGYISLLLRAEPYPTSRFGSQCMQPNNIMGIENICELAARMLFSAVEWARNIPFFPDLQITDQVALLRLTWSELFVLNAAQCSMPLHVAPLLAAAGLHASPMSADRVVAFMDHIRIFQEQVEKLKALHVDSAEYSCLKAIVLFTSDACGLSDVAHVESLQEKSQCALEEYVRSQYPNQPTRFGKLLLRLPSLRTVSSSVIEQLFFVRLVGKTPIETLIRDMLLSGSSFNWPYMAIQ
Gli-Sufu confirm: confirmation of Gli-SUFU pathway antagonists. shares compounds with Gli-Sufu block. Sufu-KO-LIGHT cells, Gli luciferase reporter, luminescence. inhibition, % at 5 µM. 2,500 tested, 40% active;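 active means mean inhibition at 5 µM reaching about 45%, limit read from the data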;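 further: plate controls were DMSO-treated cells for no effect and wells lacking cells for full effect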
SufuKO cytotox: counter-screen for Gli-SUFU antagonists: cytotoxicity. shares compounds with Gli-Sufu block. Sufu-KO-LIGHT cells cytotoxicity, ATP luminescence. cytotoxicity, % at 5 µM. 2,500 tested, 32% active;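 active means mean cytotoxicity at 5 µM above about 25%, limit read from the data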;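 further: cells exposed to compound overnight for roughly 16 to 18 hours; plate controls were DMSO wells with cells for no effect and medium without cells for full effect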
Wnt3a cs: inhibits Wnt3a reporter, counter-screen for Gli-SUFU antagonists; shares compounds with Gli-Sufu block; Wnt-LIGHT cells, Wnt3a-driven luciferase reporter, luminescence; inhibition, % at 6.25 µM; 2,500 tested, 20% active; AID 651995;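 active means mean inhibition above about 25%, limit read from the data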
GalR3 conf: confirmation of human galanin receptor 3 antagonists. shares compounds with GalR3 antag. HEK293 GalR3 CNG cAMP biosensor, membrane potential fluorescence; galR3 fused to GalR1 carboxy tail; challenged with forskolin and galanin at EC90. inhibition, % at 3 µM. 1,600 tested, 59% active. AID 652245;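 active means inhibition above the primary screen's cutoff, the mean inhibition of all screened compounds plus 3 SD, cut at about 13% in these data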;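 further: 0% = forskolin plus galanin and 100% = forskolin alone with DMSO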
CNG parental: acts as nonspecific agonist in parental HEK-CNG cells. shares compounds with GalR3 antag. HEK293-CNG parental cells, cAMP membrane potential fluorescence; normalised: DMSO wells 0%, forskolin wells 100%. activation, % at 3 µM. 1,600 tested, 10% active; in the data active means activation above about 1.3%
Gal4-VP16 ctr: inhibits VP16 reporter, flagging COUP-TFII antagonist hits | shares compounds with NR2F2 inh | HEK293 Gal4-VP16 luciferase reporter, luminescence | inhibition, % at 8.5 µM | 2,500 tested, 25% active | AID 687007; in the data active means inhibition above about 13%
COUP-TFII conf: COUP-TFII (NR2F2) inhibition, confirmation assay; shares compounds with NR2F2 inh; HEK293 NGFI-A luciferase reporter, luminescence; inhibition, % at 8.5 µM; 2,500 tested, 45% active;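 active means mean inhibition over three repeats above a set limit taken from the earlier primary screen, cut at about 38% in these data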;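 further: 100% = cells given the luciferase reporter alone without the COUP-TF2 vector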
The depositor's hits bear a star; nt = no result given.

SMILES | 697 NFkB inh | Jurkat NFkB inh | GalR3 antag | Gli-Sufu block | NR2F2 inh | Gli-Sufu confirm | SufuKO cytotox | Wnt3a cs | Gal4-VP16 ctr | COUP-TFII conf | others
FC(F)(F)c1cc(-c2ccco2)nc(-n2cnc3ccccc32)n1 | -5 | -8 | -5 | 16 | 2 | nt | nt | nt | nt | nt
Cc1nc2ccccn2c1C(=O)NC1CCCc2ccccc21 (stereo not given) | -46 | 31 | -9 | 56* | 42* | 32 | 4 | 11 | 4 | 37
CCC[C@H]1[C@@H](NC(=O)c2ccc(C)cc2)CC[C@@]23CCCN2C(=O)CCC[C@@H]13 | nt | nt | nt | nt | -6 | nt | nt | nt | nt | nt
O=C(c1ccc(CSc2nc3ccncc3[nH]2)cc1)N1CCN(c2cccc(Cl)c2)CC1 | -20 | 31 | nt | 58* | 78* | 67* | 42* | 8 | 12 | 51*
Cc1ccc(Cn2nnc3c(=O)[nH]c(C4CCN(S(=O)(=O)c5ccccc5F)CC4)nc32)cc1 | 14 | 21 | -7 | 51 | 2 | 13 | 2 | -9 | nt | nt
COc1ccc([C@H]2CC(=O)C=C(c3ccnc4ccc(Cl)cc34)C2)cc1 | 13 | 30 | 7 | 74* | 69* | 68* | 21 | 38* | 12 | 65*
COc1ccc(CC2(CO)CCN(CC3=Cc4cc(Cl)ccc4OC3)CC2)cc1 | -17 | 35 | 70* | 57* | 64* | 60* | 14 | -28 | -8 | 45* | GalR3 conf=76*;CNG parental=2.2*
CC(C)(C)OC(=O)N1Cc2ccccc2C[C@H]1C(=O)NCC(=O)Nc1ccc2c(c1)OCCO2 | -25 | 29 | -1 | 34 | 24 | nt | nt | nt | nt | nt
CN(C)c1cc[n+](CC[n+]2ccc(N(C)C)cc2)cc1 | 10 | 4 | -3 | -8 | -6 | nt | nt | nt | nt | nt
COc1ccc(/C=C2\SC(N3CCCCC3)=NC2=O)cc1OC | -1 | -13 | -1 | -1 | -15 | nt | nt | nt | nt | nt
CCOC(=O)N1CCN(c2ncnc3c2[nH]c2ccc(F)cc23)CC1 | 19 | 26 | 1 | 76* | 64* | 75* | 27* | -6 | -2 | 40*
Cc1cc(=O)[nH]c(SCC(=O)/C=C2\N(C)c3ccccc3C2(C)C)n1 | 4 | 13 | -13 | 68* | 42* | 61* | 25 | 27* | 6 | 9
CCOc1ccc2c(c1)s/c(=N\S(=O)(=O)c1ccc(OC)cc1)n2C(F)F | 3 | 10 | -6 | 55 | 9 | 11 | -1 | -5 | nt | nt
COc1ccc(N2CCN(c3ncnc4c3[nH]c3ccccc34)CC2)cc1 | 11 | 30 | -5 | 71* | 52* | 80* | 24 | 21 | 6 | 61*
COc1ccc(CNc2cc(C)nc3ncnn23)c(OC)c1 | 21 | 47 | -5 | 52 | 65* | 46* | 14 | 25 | -5 | 35
CCCCOc1ncnc2c1[nH]c1ccc(F)cc12 | -8 | 30 | 29* | 58* | 56* | 56* | 29* | 12 | -84 | 29 | GalR3 conf=46*;CNG parental=0
CC12CCC(=O)C=C1CCC1C2CCC2(C)C(c3csc(N)n3)CCC12 (stereo not given) | nt | nt | 3 | 58* | 57* | 62* | 40* | 46* | 9 | 45*
COc1ccc(Cl)cc1NC(=O)Nc1ccccc1SC | 24 | -2 | nt | 6 | 14 | nt | nt | nt | nt | nt | GalR3 conf=11;CNG parental=0
CCCc1ccc(-c2ccc(/C=C/C(=O)O)cc2)nc1 | nt | nt | -1 | 71* | 98* | 69* | 56* | 91* | 91* | 102*
CC(C)CN1C(=O)C[C@@]2(C(=O)N(C)c3ccc(NS(=O)(=O)c4ccc(F)cc4)cc32)C1c1ccccc1 (stereo not given in full) | nt | nt | nt | nt | -25 | nt | nt | nt | nt | nt
CN(C(=O)COc1ccccc1C(=O)NCCOc1ccccc1)c1ccccc1 | -44 | 10 | 5 | 69* | 56* | 66* | 43* | 1 | -6 | 25
CCCCN(C(C)=O)c1ccc2c(c1)C1CC2CCN1C(=O)OCc1ccccc1 (stereo not given) | nt | nt | -10 | 56* | 55* | 64* | 31* | 3 | 1 | 39*
O=C(NC(c1cccnc1)C(F)(F)F)c1cc(COc2ccc3c(c2)CCCC3)on1 (stereo not given) | -100 | -15 | 15* | 61* | 42* | 59* | 31* | -95 | -75 | 10 | GalR3 conf=12;CNG parental=0
COC(=O)NNC(=O)c1ccc(Cl)cc1Cl | -4 | 7 | -2 | 2 | -16 | nt | nt | nt | nt | nt
COC1=C[C@H](C(=O)NCc2ccc(Br)cc2)[C@H](C)[C@@H](c2ccccc2)CC1=O | nt | nt | nt | nt | 4 | nt | nt | nt | nt | nt
SMILES | 697 NFkB inh | Jurkat NFkB inh | GalR3 antag | Gli-Sufu block | NR2F2 inh | Gli-Sufu confirm | SufuKO cytotox | Wnt3a cs | Gal4-VP16 ctr | COUP-TFII conf | others
NC(=O)c1ccccc1NC(=O)/C=C/c1ccccc1 | -130 | -87 | 0 | -87 | -40 | nt | nt | nt | nt | nt
COC(=O)C12OCC34C(CC5C(C)=C(O)C(=O)CC5(C)C3C(O)C1O)OC(=O)C(OC(=O)C=C(C)C)C24 (stereo not given) | nt | nt | -3 | 91* | 93* | 95* | 76* | 105* | 12 | 86*
Cc1ccc(OCCn2c(CCNC(=O)c3ccc(F)cc3F)nc3ccccc32)cc1 | nt | nt | nt | nt | 13 | nt | nt | nt | nt | nt
O=C(c1cc2sccc2n1Cc1ccc(F)cc1)N1CCN(c2nc3ccccc3s2)CC1 | -44 | 34 | 17* | 64* | 56* | 70* | 27* | -16 | 4 | 29 | GalR3 conf=73*;CNG parental=1
CCC1=C(CC2NCCc3ccccc32)CC2c3cc(OC)c(OC)cc3CCN2C1 (stereo not given) | nt | nt | -6 | 53 | 67* | 60* | 5 | 85* | -13 | 54*
COC(=O)c1ccc(Cn2ccc3ccc(-c4ccc5ccn(C(=O)C6CCCCC6)c5c4)cc32)cc1 | nt | nt | nt | nt | -33 | nt | nt | nt | nt | nt
Cc1ccc(-n2nc3c(=O)n(CC(=O)NCc4ccccc4)nc(C)c3c2C)cc1 | 3 | 25 | 0 | 5 | 13 | nt | nt | nt | nt | nt

From PubChem BioAssay
